# Experimental data as given in PubChem BioAssay (NCI).
# About 79,000 compounds went through this panel and 15% of them were active in at least one assay; those are over-represented in the sample as a whole. A number with no mark means an inactive call. No stated cut-off is given here; in the data, active means growth inhibition above about 70%; inactive means the rest.
# Experiment: NCI Yeast Anticancer Drug Screen. Data for the sgs1 mgt1 strain (AID 161);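 further: 0% = growth of cultures given vehicle only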
# Settings: S. cerevisiae sgs1 mgt1 strain, at 50.0 µM, active compounds read high
# In short: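 Read-out: growth inhibition vs vehicle controls. Cells: mutant yeast strain deficient in DNA damage repair.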
row,Compound,growth inhibition [%]
1,C#CCN(C)Cc1cc(OC)c(OC)c(OC)c1,6.55
2,O=[N+]([O-])c1ccccc1Sc1ccc2c3c(cccc13)CN(CCCO)C2,47.6
3,O=C1CC(C2OCOC3COCOC32)CC(=O)N1 (stereo not drawn),-7.15
4,CCCCCc1cc(O)cc2c1Oc1cc(O)cc(C(=O)CCCC)c1C(=O)O2,8.6
5,Nc1ccc2ccc(S(=O)(=O)O)cc2c1,-31.4
6,CC1C(NNC(N)=O)Oc2cc3c(cc2C1c1ccccc1O)OCO3 (stereo not drawn),11.8
7,CC(C)(CO)N=Cc1ccc(Cl)c(Cl)c1,-16.5
8,CC(=O)Oc1ncnc2c1cnn2C,-15.6
9,CC1CCCCN1CCCO (stereo not drawn),-22.1
10,Nc1ccc(S(=O)(=O)Nc2nc3ccccc3nc2Nc2ccc(S(N)(=O)=O)cc2)cc1,-13.8
11,CCOC(=O)c1ccc(NC(=O)Nc2cc(Cl)ncn2)cc1,9.15
12,COC(=O)CN1C(=O)OC(c2ccccc2)C1=O (stereo not drawn),-4.1
13,O=c1[nH]c2cc([N+](=O)[O-])ccc2nc1/C=C(\O)c1ccco1,7.9
14,FC(F)(F)c1cccc(NC(=S)Nc2ccccc2S)c1,27.4
15,O=C(O)CSc1c(Cl)c(=O)oc2ccc(Cl)cc12,20.2
16,Cc1ccc2nc(-c3ccc(CSC(=N)N)cc3)oc(=O)c2c1,45.6
17,CCN(CC)/[N+]([O-])=N/OC,10.9
18,CCCCCCCCCCCCCCCCOC(=O)c1cc([N+](=O)[O-])cc([N+](=O)[O-])c1Sc1ncnc2nc[nH]c12,3.5
